# Experimental data published in PubChem BioAssay AID1460 (National Center for Advancing Translational Sciences (NCATS), 2008).
# In all, about 270,000 compounds went through this assay and about 5,800 (2.1%) were called active. About 16% were inconclusive and are not listed. Calls come from the whole dose curve; as a rule, active = well fitted inhibition curve with a large enough effect; inconclusive = small, poorly fitted or top-dose-only effect; inactive = flat fitted curve, though single readings scatter. This excerpt belongs to a sample that is enriched for actives.
# Biological target: Microtubule-associated protein tau (Homo sapiens) (UniProt P10636)
# Sequence (P10636 561-689 P618L limits assumed): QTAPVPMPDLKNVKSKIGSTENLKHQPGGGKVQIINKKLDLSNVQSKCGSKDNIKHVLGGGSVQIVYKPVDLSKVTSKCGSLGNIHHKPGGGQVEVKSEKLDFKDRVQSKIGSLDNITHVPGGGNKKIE
# Assay: qHTS for Inhibitors of Tau Fibril Formation, Thioflavin T Binding; note: nearly all actives have a fitted effect of over 55% in size
# Conditions: recombinant tau K18 P301L (four-repeat tau fragment), heparin-induced fibrillization, ThT fluorescence; series mostly up to 57.4 µM; activity, negative = inhibition: at the top concentration
# How it was run: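 K18 P301L tau (15 uM + 0.24 uM Alexa 594-tagged), heparin 20 uM, NaOAc pH 7, 6 h 37 C; ThT 30 uM, 1 h RT, ex 450/em 510 nm.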
# % is set by controls: 0 for no effect and ±100 for the full control effect; potency is the fitted concentration of half-maximal effect.
Compound,"activity, negative = inhibition",Potency
Cc1nnc(NC(=O)c2cccn(Cc3cccc(F)c3)c2=O)s1,-3.68% (inactive),
CCCCC(=O)N/N=C/c1c(O)n(CC)c(=S)n(CC)c1=O,-7.11% (inactive),
CCOC(=O)C(O)(c1ccc(NC(=O)c2ccco2)c(OC)c1)C(F)(F)F (centres undefined),-3.16% (inactive),
O=C(c1cc2nc(-c3ccccc3)cc(-c3ccccc3)n2n1)N1CCC2(CC1)OCCO2,-14.9% (inactive),
C=CCSSCC=C,8.52% (inactive),
C1CC[C@H]([C@@]23C[C@H](C[C@H]4CCCN[C@H]42)[C@@H]2CCCCN2C3)NC1,-12.3% (inactive),
COc1cccc(-c2nc3ccc(N4CCN(C)CC4)cc3[nH]2)c1,-13.3% (inactive),
C=CCN1CCC23c4c5ccc(O)c4O[C@H]2C(=O)CC[C@@]3(O)C1C5 (some centres undefined),,inactive
C[C@@]12CCC3C(CC[C@@H]4CC(O)CC[C@@]34C)C1CCC2O (some centres undefined),-4.49% (inactive),
CC1=C(C(=O)Nc2ccccc2)SCCO1,8.01% (inactive),
CCN1CC2C3CCC(C)(O3)C2C1 (centres undefined),6.26% (inactive),
Cc1ccc(-n2c(/C=C/c3cccc(C(F)(F)F)c3)nc3ccccc3c2=O)cc1,3.62% (inactive),
COc1cc(OC)cc(C2(C#N)CCN(C)CC2)c1,-7.25% (inactive),
Cc1ccc(NC(=O)N(Cc2ccc3c(c2)OCO3)C2CCN(Cc3ccccc3)CC2)cc1F,-0.209% (inactive),
CC1=CC(=Cc2sc3ccccc3[n+]2C)C=C(C)O1,,15.8 µM (active)
Cc1nn(Cc2ccccc2Cl)c(Cl)c1C(=O)OC(C(=O)NC(N)=O)C(C)C (centres undefined),2.38% (inactive),
CCN(CC)c1ccc([N+](=O)[O-])c2cccnc12,,11.2 µM (active)
CC(C)(C)c1ccc(CN2C(=O)CN=C(c3ccccc3)c3ccccc32)cc1,-11.3% (inactive),
CCC1(C)CC(CCNCc2ccc(N(C)C)cc2)(c2ccc(F)cc2)CCO1 (centres undefined),-10.7% (inactive),
N[C@H](C(=O)O)c1cc(=O)[nH]o1,-10.1% (inactive),
Cc1ccc(Cn2nnnc2CN2CCC(n3nnc4ccccc43)CC2)cc1,-4.23% (inactive),
c1ccc(C2NCc3ccccc3-n3cccc32)cc1 (centres undefined),0.594% (inactive),
N#Cc1c(Cl)c(Cl)c(Cl)c(C#N)c1Cl,,2.24 µM (active)
Cn1c(O)c(C=Nc2ccc3c(c2)CCC3)c(=O)n(C)c1=O,1.7% (inactive),
